# Rows were chosen to be rich in hits. Some 0.74% of all compounds tested hit in one or more screens of this group.
# Vc quorum ag: inducers of Vibrio cholerae quorum light production without autoinducers, primary screen, BH1578 luxS cqsA deficient, single point. 0.16% of 350,000 active. AID 588436, 2011. V. cholerae BH1578 lux reporter, luminescence, 6 h. activation, % at 18.7 µM; in the data active = activation mostly above about 9.7%, no sharp cut-off; inconclusive = no clear call, values can overlap the other calls; inactive = mostly below about 3.7%
# MazEF act: activators of E. coli MazEF toxin-antitoxin RNase, primary screen, biochemical, fluorescence, uHTS. FAM/BHQ RNA-DNA oligo cleavage fluorescence, 5 h. 0.32% of 350,000 active. AID 504720, 2011. activation, % at 20 µM; in the data active = activation above about 50%
# Target sequence (P0AE70 whole entry, looked up): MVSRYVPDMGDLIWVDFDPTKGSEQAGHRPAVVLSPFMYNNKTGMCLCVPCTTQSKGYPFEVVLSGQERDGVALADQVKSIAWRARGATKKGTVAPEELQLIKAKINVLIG
# Mtb betalactam: beta-lactam sensitization of Mtb H37Rv, H37Rv. M. tuberculosis H37Rv growth with meropenem, percent inhibition. inhibition, % at 25 µM. 0.27% of 330,000 active. AID 434955, 2010; call rule not given here;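 also: growth measured after seven days incubation then overnight dye step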
# Rv3671c inh: Rv3671c serine protease inhibitors, primary screen, biochemical, fluorescence polarization, M. tuberculosis H37Rv. inhibition, % at 5.96 µM. 0.048% of 320,000 active. P9WHR9. AID 2606, 2010; in the data active = inhibition above about 38%;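 also: extracellular domain of Rv3671c used as enzyme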
# FadD28 binding: inhibitors of FadD28 bisubstrate probe binding, primary screen, biochemical, fluorescence polarization, single point; Mycobacterium tuberculosis FadD28 fatty-acid-AMP ligase; inhibition, % at 12.5 µM; 0.22% of 360,000 active; in the data active = inhibition above about 8.5%, passing the limit was not always enough; inconclusive = no clear call, values can overlap the other calls
# Mtb UGM inh: M. tuberculosis UGM enzyme inhibitors, primary screen, biochemical, fluorescence polarization, single point; purified UGM, fluorescence polarization probe displacement; inhibition, % at 10 µM; 0.06% of 320,000 active; AID 504406, 2011; in the data active = inhibition above about 10%, passing the limit was not always enough; inconclusive = no clear call, values can overlap the other calls
# Target sequence (P9WIQ1 whole entry, looked up): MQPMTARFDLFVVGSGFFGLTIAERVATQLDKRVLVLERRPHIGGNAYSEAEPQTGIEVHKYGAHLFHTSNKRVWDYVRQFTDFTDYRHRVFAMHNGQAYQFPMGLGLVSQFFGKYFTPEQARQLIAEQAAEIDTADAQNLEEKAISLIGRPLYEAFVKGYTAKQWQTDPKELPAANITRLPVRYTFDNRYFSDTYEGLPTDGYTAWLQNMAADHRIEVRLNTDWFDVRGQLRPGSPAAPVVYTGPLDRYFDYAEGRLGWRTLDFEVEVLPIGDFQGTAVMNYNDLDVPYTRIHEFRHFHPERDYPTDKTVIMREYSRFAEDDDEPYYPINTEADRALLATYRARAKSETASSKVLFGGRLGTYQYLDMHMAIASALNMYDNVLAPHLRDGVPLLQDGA
# Numbers stand for hits; i = inactive; ? = inconclusive; nt = not tested or not shown; + = active, no number.
SMILES,Vc quorum ag,MazEF act,Mtb betalactam,Rv3671c inh,FadD28 binding,Mtb UGM inh
O=C(O)c1[nH]c2ccccc2c1C(c1ccccc1)c1c(C(=O)O)[nH]c2ccccc12,i,i,i,i,22.1,i
Nc1cc(=O)[nH]c(SCC(=O)c2ccc(F)cc2)n1,i,i,i,i,i,i
C=CCOc1ccc(C(c2c(C(=O)O)[nH]c3ccccc23)c2c(C(=O)O)[nH]c3ccccc23)cc1,i,i,i,i,40.2,i
C[C@H]1CN([C@@H](C)CO)C(=O)CCCn2nncc2CO[C@H]1CN(C)C(=O)Nc1ccnc(N2CCOCC2)c1,i,i,nt,nt,i,nt
CC[C@]12c3[nH]c4cc(-c5ccco5)ccc4c3CCN1C(=O)[C@@H](CC(=O)NCCCN(C)C)C[C@@H]2C(=O)N1CCN(C(=O)c2ccco2)CC1,i,53,nt,nt,i,nt
Cc1ccccc1N=C1SCCN1C(=O)CN1C(=O)NC2(CCCC2)C1=O,i,i,i,i,i,i
Cc1ccc(NC(=O)CN2C(=O)S/C(=C/c3ccc(-c4cc(C(=O)O)ccc4C)o3)C2=O)cc1C,i,74.8,i,i,14.4,i
O=C(Nc1ccc2c(c1)[C@H]1C[C@@H](CC(=O)N3CCOCC3)O[C@@H](CO)[C@H]1O2)C1CCOCC1,i,i,nt,nt,i,nt
COc1ccc(-c2nnc(SCC(=O)Nc3ccccc3)n2C)cc1,35.7,i,i,i,i,i
Cc1ccc(C(=O)Oc2oc(-c3ccccc3)nc2C=Nc2ccc(N(C)C)cc2)cc1,i,870,i,i,i,i
COc1ccc(C(C(=O)NC2CCCC2)N(CCO)C(=O)Cn2nnc(-c3ccc(C)o3)n2)cc1OC (stereo not given),i,i,i,i,i,i
Nc1c(C(=O)NCc2ccc3c(c2)OCO3)nnn1CC(=O)Nc1ccc(Br)cc1,i,90.4,i,i,i,i
CN(CC(=O)Nc1cc(Cl)cc(Cl)c1)Cc1cccs1,i,i,i,i,i,i
Cc1coc2c(C)c3oc(=O)cc(-c4ccccc4)c3cc12,i,i,i,i,i,i
CCN1/C(=C/c2ccc3cccc(C)c3[n+]2CC)Sc2ccccc21,i,73.2,i,i,i,i
CC1(C(=O)NS(=O)(=O)c2cccc(Cl)c2)CCN1C(=O)C1(c2ccc(Cl)cc2)CCC1 (stereo not given),i,nt,nt,nt,i,nt
CC(=O)OCCNc1cc(N2CCN(C)CC2)c2noc3c2c1C(=O)c1ccccc1-3,i,i,nt,nt,i,nt
Cc1ccc(S(=O)(=O)N(C)CC(=O)O/N=C(\N)c2ccccn2)cc1,i,60.9,i,i,i,i
CCCCCCCCCCCCCCCC[N+](C)(C)CCl,i,i,nt,nt,20.1,nt
COC(=O)[C@]1(C)N[C@H](CN(C)C(=O)COc2ccccc2)[C@@H]2C(=O)N(C)C(=O)[C@@H]21,i,i,i,i,i,nt
CC1CC(=O)N(c2ccc(NCc3ccc(Cl)cc3)c([N+](=O)[O-])c2)C1=O (stereo not given),i,214,i,i,i,i
CCc1cccc2c(C(=O)CN3C(=O)C(=O)N(C4CCCC4)C3=O)c[nH]c12,i,i,i,i,14,i
CCCCCNC(=O)C(C#N)c1nc2ccccc2nc1N1CCCC1 (stereo not given),i,i,i,i,i,i
COC(=O)c1ccccc1NC1=C/C(=N\S(=O)(=O)c2ccc(C(=O)O)cc2)c2ccccc2C1=O,i,i,i,i,24.1,i
Cc1c(NC(=O)/C(C#N)=C/c2ccc(-c3ccc(Cl)c(Cl)c3)o2)c(=O)n(-c2ccccc2)n1C,i,i,i,i,i,nt
SMILES,Vc quorum ag,MazEF act,Mtb betalactam,Rv3671c inh,FadD28 binding,Mtb UGM inh
N#CC1(C#N)CC(C=O)=C(N)C1(C#N)CC(=O)c1ccc(F)cc1 (stereo not given),i,154,i,i,i,i
COc1cccc(NC(=O)Cn2nnc(-c3ccccc3N)n2)c1,i,i,i,i,14.7,i
O=C(Nc1ccc(Cl)c(Cl)c1)N1CCC(N2CCCCC2)CC1,+,i,i,i,i,i
Oc1ccc(N=Nc2ccccc2-c2nn[nH]n2)c(O)c1,i,i,i,i,22.2,i
Cc1nc(Nc2ccncc2)c2oc3ccccc3c2n1,i,i,i,i,i,i
COc1cc(C(O)c2nc3ccccc3s2)cc(OC)c1OC (stereo not given),i,i,i,i,24.3,i
O=C(O)COc1ccc(Br)cc1C(c1c(C(=O)O)[nH]c2ccccc12)c1c(C(=O)O)[nH]c2ccccc12,i,i,i,i,28.0,i
O=C1C(=O)C(Cl)=C(Cl)C(Cl)=C1Cl,nt,nt,nt,nt,11,nt
O=C(Nc1ccccc1)c1ccc(NCCc2ccccc2)c([N+](=O)[O-])c1,i,+,i,i,i,i
COc1ccc(/C=N/NS(=O)(=O)c2ccc(F)cc2)cc1CN1CCSCC1,i,i,?,i,i,i
NC(=O)c1ccc(NCCc2ccccc2)c([N+](=O)[O-])c1,i,i,i,i,i,i
CCCCn1nc(-c2ccccc2)c2nc3ccccc3nc21,nt,nt,i,i,nt,29.2
COc1ccc(CNC(=O)C2CCCN(S(=O)(=O)c3c(C)noc3/C=C/N(C)C)C2)cc1 (stereo not given),i,i,i,i,i,i
C=CCn1c(O)c(N=Nc2ccccc2)c2ccccc21,i,i,i,i,i,i
COc1ccc(OC)c(S(=O)(=O)NCC(c2cccs2)N2CCc3ccccc3C2)c1 (stereo not given),i,i,i,i,i,i
COc1ccc(C(O)c2nc3ccccc3s2)cc1 (stereo not given),nt,nt,i,i,nt,i
CC(C)(C)C(=O)Nc1nc(C2CCCN2S(=O)(=O)c2ccc(Cl)cc2)cs1 (stereo not given),i,50,i,i,i,i
Cn1cccc1/C=C1/C(=O)NC(=O)N(Cc2ccc(F)cc2)C1=O,i,i,nt,i,i,i
CN(C(=O)c1cccc(NC(=O)Cc2cccc(NC(=O)C3CCCN(C(=O)CCc4ccccc4)C3)c2)c1)C1CCC1 (stereo not given),i,i,nt,nt,i,nt
COc1ccc(CN2C(=O)C(CC(=O)NC(c3ccccc3)c3ccccc3)CC(C(=O)N(C(C)C)C(C)C)=C2C)cc1 (stereo not given),i,i,nt,nt,i,nt
O=C(O)c1cccc(N/N=C/c2cc(Br)cc(Br)c2O)c1,i,i,i,i,28,i
CCCN=C1N/C(=C\c2ccco2)C(=O)N1c1ccccc1,i,51.5,i,i,i,i
CCOC(=O)C1CCN(C(=O)C2COc3ccccc3O2)CC1 (stereo not given),i,i,i,i,i,i
Cc1[nH]c2ccccc2c1/C=C/c1nc2ccccc2c(=O)n1-c1ccc([N+](=O)[O-])cc1,i,589.3,i,i,i,i
Cc1ccc(NC(=O)Cn2nnc(C(=O)NCc3ccc4c(c3)OCO4)c2N)cc1,i,i,i,i,i,i
CN(C)c1ccc(/C=C2\SC(=S)N(Nc3ncc(C(F)(F)F)cc3Cl)C2=O)cc1,i,52.5,i,i,i,i
CSc1ccccc1NC(=O)Nc1cccc(Cl)c1,i,119,i,i,i,nt
